Assay outcomes deposited in PubChem by National Center for Advancing Translational Sciences (NCATS).
Compounds with a hit are over-represented: about 3.8% of the library has one in this group of screens.
Nrf2 block = blocks Nrf2 signaling; A549 ARE-Fluc reporter, luciferase luminescence, 18-24 h; Potency, µM (titrated, usually from 46 µM), without a hit: at the top dose activity change, negative = inhibition, hits mostly inhibitors; hit rate 2.1% among 360,000; AID 504444; note: % is set by controls: 0 for no effect and ±100 for the full control effect; nearly all actives have a fitted effect of over 60% in size
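In this cell-based qHTS, ARE-driven firefly luciferase in A549 cells reports Nrf2 activity; the luminescent signal after BugLite lysis is the measured value, with a prior CellTiter-Fluor read for cell health.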
ATXN2 expr inh = ATXN2 expression inhibition; Potency, µM (highest dose often 57 µM), for the others: top-dose activity change, negative = inhibition, actives largely listed as inhibitors; HEK-293 ATXN2-luciferase reporter, luminescence, 24 h; hit rate 0.72% among 360,000; note: % is set by controls: 0 for no effect and ±100 for the full control effect; nearly all actives have a fitted effect of over 55% in size
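ATXN2-luciferase reporter cells (luciferase flanked by upstream and downstream ATXN2 gene portions) were treated 24 h at 37 °C with compounds at up to 57 uM. SteadyGlo luminescence gave expression; GF-AFC fluorescence gave viability.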
TGFb SMAD3 inh = TGF-b pathway inhibition | HepG2 CAGA-GFP TGF-b/SMAD3 reporter, GFP fluorescence, 18 h; TGF-beta stimulated, 500 pg/mL final | Potency, µM (top dose mostly 46.1 µM), inactives show at the highest dose activity, negative = inhibition, most hits filed as inhibitors | hit rate 1.2% among 410,000 | AID 588855; note: % is set by controls: 0 for no effect and ±100 for the full control effect; nearly all actives have a fitted effect of over 65% in size
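Inhibition was scored as loss of TGF-beta-induced (500 pg/mL final, 18 hours, 37 degrees C) GFP in HEPG2 cells carrying a CAGA-GFP reporter, in DMEM with 1% FBS. Well GFP was summed per cell; Activity was normalised to unstimulated and stimulated DMSO wells, then concentration-response fitting.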
S2 tox = cell viability loss in ATXN counter-screen. hit rate 0.49% among 400,000. AID 651635. S2 cells (HEK-293 line with an ATXN2-luciferase reporter) viability, CellTiter-Fluor protease fluorescence, 24 h. Potency, µM (doses to about 56.7 µM), usual class: cytotoxic; note: nearly all actives have a fitted effect of over 40% in size
HepG2 viability = counter-screen for TGF-b inhibitors: cytotoxicity in HepG2 cells. HepG2 CAGA-GFP viability, ATP luminescence, 18 h. Potency, µM (titrated, usually from 46.1 µM), inactives show top-dose activity change, negative = cytotoxicity, hits mostly cytotoxic. hit rate 0.76% among 410,000. AID 588856
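CellTiter-Glo luminescence gave cytotoxicity after 18 hours at 37 degrees C. The cells were HepG2 CAGA-GFP in 1% FBS DMEM, stimulated with 500 pg/mL TGF-beta after compound addition. %Activity was normalised to no-cell wells (complete cell-killing) and DMSO (no toxicity), and curves were fitted and classified.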
A549 viability = kills or reduces viability of A549 cells in Nrf2 counter-screen; A549 ARE-Fluc cells, CellTiter-Fluor viability, 18-24 h; Potency, µM (titrated, usually from 46 µM), for the others: top-dose activity change, negative = cytotoxicity, most hits filed as inhibitors; hit rate 0.16% among 390,000; note: % is set by controls: 0 for no effect and ±100 for the full control effect
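A549 ARE-Fluc cells in 5% FBS OPTI-MEM, 5000 cells/well, rested 2 h then exposed to compounds in concentration-response for 18-24 h at 37 °C. Viability by CellTiter-Fluor fluorescence (Ex 405/Em 525) after 30 min; luciferase luminescence (BugLite, 15 min, RT) read afterwards.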
* = called active by the depositor; i = inactive; ? = inconclusive; nt = not tested or not shown. Calls come from the whole dose curve; as a rule, active = well fitted curve in the direction sought with a large enough effect; inconclusive = small, poorly fitted or top-dose-only effect, or another doubt; inactive = no such curve, though single readings can be large; an effect the other way counts as inactive or inconclusive. Potency is the fitted concentration of half-maximal effect.

SMILES	Nrf2 block	ATXN2 expr inh	TGFb SMAD3 inh	S2 tox	HepG2 viability	A549 viability
CN1C2CCC1/C(=C\c1ccc(F)cc1)C(=O)/C2=C/c1ccc(F)cc1	-23.5%	-21.4%	-8.0%	i	-55.5%	-16.6%
Cc1ccccc1Cn1c(=N)n(CC(=O)c2ccco2)c2ccccc21	-13.9%	-23.1%	10µM*	i	-23.5%	?
CCN1CCN(CCNC(=O)c2ccc(/C=C3/Sc4ccccc4N(Cc4ccccc4C)C3=O)cc2)CC1	?	?	17.8µM*	?	-94.0%	?
CCCCN(C)C(=O)c1ccc(Nc2nc(C(N)CCc3ccccc3)cs2)nc1 (stereo unspecified)	nt	?	?	?	-89.3%	nt
O=C(N/N=C/c1ccccc1Cl)c1ccncc1	?	nt	9.6%	i	7.0%	?
COCCNC(=O)C1(C)CCCN(C(=O)c2cc(F)cc(F)c2)C1 (stereo unspecified)	nt	11.4%	-17.6%	i	-10.2%	nt
CSc1cccc(NS(=O)(=O)c2ccc3c(c2)oc(=O)n3C)c1	25.9µM*	-10.7%	-10.1%	i	-17.2%	-4.8%
O=C(/C=C/c1ccc(-c2ccccc2[N+](=O)[O-])o1)c1ccc(F)cc1	11.9%	?	?	?	11.2µM*	-8.2%
O=C(CCl)N(Cc1cc(=O)[nH]c2ccccc12)c1ccccc1	23.1µM*	nt	11.2µM*	?	-92.1%	-12.6%
CCCCn1c(NCc2ccc(N(C)C)cc2)nc2ccccc21	-1.4%	?	15.8µM*	?	-34.8%	9.6%
COc1ccc(/C=C/C(=O)Nc2ccc(OC)nc2)cc1	?	-12.1%	0.6%	?	-24.2%	1.6%
C=C(CN(C)C)C(=O)c1cc(C)ccc1C	?	10.6µM*	2.51µM*	10.6µM*	-107.2%	-16.3%
CCOC(=O)N1CCC(c2cc(=O)n3[nH]c(C)c(-c4ccc(F)cc4)c3n2)CC1	?	31.6µM*	-24.9%	i	-38.2%	2.5%
CCc1nn2c(=O)cc(COC(=O)c3ccccc3)nc2s1	-29.0%	25.0%	-13.6%	i	2.4%	-0.8%
CC(C)c1cccc(-c2csc(C(C)(O)c3ccc(F)c(F)c3)n2)c1 (stereo unspecified)	nt	0.0%	?	i	20µM*	nt
Cn1nnnc1SCC(=O)NCCc1ccc(Cl)cc1	6.7%	-0.8%	-12.6%	i	15.8µM*	-2.8%
CC(=O)Nc1ccc(CN(C)c2c(C)nc3ccc(C(=O)N(C)Cc4ccco4)cn23)cc1	nt	-0.8%	4.3%	i	13.9%	nt
O=C(CCCN1C(=O)/C(=C/c2ccccc2Cl)SC1=S)Nc1ccccn1	20.6µM*	16.8µM*	?	i	-14.9%	-23.3%
Cc1ccc(C(=O)Nc2sc3c(c2C(=O)O)CCCC3)o1	?	-17.1%	10.7%	?	-22.8%	?
COC(=O)c1cccc(N(CC(=O)NC2CCCCC2)C(=O)CNC(=O)c2cccs2)c1	5.5%	-2.2%	4.3%	i	-0.9%	2.5%
C=CCN1C(=O)S/C(=C/c2ccc(Sc3nc4ccccc4[nH]3)o2)C1=O	?	?	20µM*	?	-36.1%	-2.8%
COc1cc(-c2noc(-c3ccc(NCc4cccnc4)c([N+](=O)[O-])c3)n2)cc(OC)c1OC	?	-6.6%	-2.5%	i	-3.0%	-15.6%
CC(C)OC(=O)c1cc(NC(=S)Nc2ccc([N+](=O)[O-])cc2)cc(C(=O)OC(C)C)c1	16.4µM*	?	-6.1%	nt	-10.9%	?
CCCCC1CC2=C(C(=O)OC(C)(C)O2)C(c2ccc(F)cc2)O1 (stereo unspecified)	nt	1.6%	?	i	-22.3%	nt
C[C@@H](c1ccccc1)N1C[C@@H](COCc2ccccc2)Oc2cc(N3CC[C@@H](N(C)C)C3)ccc2S1(=O)=O	nt	28.2µM*	nt	20µM*	nt	nt
